Outcome and AC50 data for twelve compounds are collected here from PubChem BioAssay (EPA / NIEHS).

Each structure is given as a SMILES string. Records with an inconclusive call do not appear. Active and inactive are the calls of the source. The calls were made as follows: active = hit-call score of the fitted dose curve at least 0.9, where 1 is the maximum; inconclusive = response in the unintended direction; inactive = score below 0.9.

Sequence of human Ephrin type-A Receptor 1 (EphA1), EPHA1 (gene 2041) (P21709 whole entry, looked up): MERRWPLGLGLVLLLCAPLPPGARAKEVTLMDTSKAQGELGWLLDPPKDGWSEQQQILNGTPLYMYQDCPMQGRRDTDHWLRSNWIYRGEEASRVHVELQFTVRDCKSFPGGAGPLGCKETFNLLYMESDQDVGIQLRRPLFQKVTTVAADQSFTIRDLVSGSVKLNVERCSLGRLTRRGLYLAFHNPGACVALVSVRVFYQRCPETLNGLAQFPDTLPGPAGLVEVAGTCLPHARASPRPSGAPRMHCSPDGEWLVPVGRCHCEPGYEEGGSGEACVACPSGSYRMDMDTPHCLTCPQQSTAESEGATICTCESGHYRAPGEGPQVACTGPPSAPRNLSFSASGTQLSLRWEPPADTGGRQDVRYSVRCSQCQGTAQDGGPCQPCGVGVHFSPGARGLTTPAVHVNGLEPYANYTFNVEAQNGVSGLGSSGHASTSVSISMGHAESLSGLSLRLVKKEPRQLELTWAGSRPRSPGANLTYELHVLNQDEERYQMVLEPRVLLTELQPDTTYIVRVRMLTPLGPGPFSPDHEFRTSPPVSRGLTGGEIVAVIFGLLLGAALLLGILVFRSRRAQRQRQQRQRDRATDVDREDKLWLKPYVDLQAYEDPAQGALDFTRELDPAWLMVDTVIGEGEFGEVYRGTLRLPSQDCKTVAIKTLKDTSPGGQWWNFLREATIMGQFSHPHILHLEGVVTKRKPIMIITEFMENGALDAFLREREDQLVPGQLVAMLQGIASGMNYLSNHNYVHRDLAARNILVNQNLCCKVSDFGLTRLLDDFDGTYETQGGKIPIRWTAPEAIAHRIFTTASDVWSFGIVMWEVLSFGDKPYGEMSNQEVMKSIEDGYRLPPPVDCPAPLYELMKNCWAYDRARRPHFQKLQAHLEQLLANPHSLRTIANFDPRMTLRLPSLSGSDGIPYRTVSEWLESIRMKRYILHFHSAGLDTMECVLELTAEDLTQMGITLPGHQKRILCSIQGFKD

The target in the experiment is human Ephrin type-A Receptor 1 (EphA1), EPHA1 (gene 2041) (UniProt P21709). Nature of the experiment: NVS_ENZ_hEphA1: NovaScreen (NVS) Enzymatic Assay for human Ephrin type-A Receptor 1 (EphA1) (AID 2283158). The protocol:
NVS_ENZ_hEphA1 is a biochemical, single-readout assay that uses extracted gene-proteins in a cell-free assay. Measurements were taken 1 hour after chemical dosing in a 384-well plate.NVS_ENZ_hEphA1 is one of one assay component(s) measured or calculated from the NVS_ENZ_hEphA1 assay. It is designed to make measurements of enzyme activity, a form of enzyme reporter, as detected with fluorescence intensity signals by Fluorescence and electrophoretic mobility shift technology.Data from the assay component NVS_ENZ_hEphA1 was analyzed into 1 assay endpoint. This assay endpoint, NVS_ENZ_hEphA1, was analyzed in the positive analysis fitting direction relative to DMSO as the negative control and baseline of activity. Using a type of enzyme reporter, loss-of-signal activity can be used to understand changes in the enzymatic activity as they relate to the gene EPHA1. Furthermore, this assay endpoint can be referred to as a primary readout, because this assay has produced multiple assay endpoints where this one serves a enzymatic activity function. To generalize the intended target to other relatable targets, this assay endpoint is annotated to the kinase intended target family, where the subfamily is receptor tyrosine kinase.
Binding assays used specific radioligands (tritiated, iodinated) with non-radioactive competitive displacement ligands in agonist or antagonist protocols (as indicated) and various reference compounds and inhibitors to titrate specific binding to receptors and transporters. Most enzyme assays (CYPs, kinases, phosphatases, proteases, HDACs) used recombinant protein and specific substrates (fluorescence mostly, some colorimetric and radioactive) and inhibitors, followed by a biochemical separation of substrate and product. All assays for the biochemical HTS were initially run in duplicate at a single concentration (10 uM for CYP450 assays and 25 uM for all others). Assay-chemical combinations meeting a pre-defined threshold (e.g., 30% inhibition and other criteria defined below) were then run in singleton concentration-response format with maximum concentration of 20 uM for CYPs and 50 uM for all others. Each assay was run with positive and negative controls, and concurrent controls on every plate. The follow-up (secondary) screen tested active chemical-pairs in concentration series, as well as a few additional assays not tested in the primary screen, some selected negative inactives, and several cases re-run in the concentration series for confirmatory purposes.
For `CC(C)(C)C(=O)CCl`, the compound was classed as inactive.

As to `O=C(O)CCCc1ccc(N(CCCl)CCCl)cc1`, the outcome was inactive. For the compound `CCC[N+](=O)[O-]`, the AC50 was 25 µM (active).

Turning to `CC(=O)/C=C/c1ccccc1`, the result was inactive. In the case of `O=P1(NCCCl)OCCCN1CCCl` (configuration not stated), the result was inactive.

As to `O=[N+]([O-])c1ccc(Cl)cc1`, the compound was classed as inactive.

`N#CCCCCC#N`: the compound was called inactive. For the compound `O=C1C(Cl)=C(Cl)C(=O)C(Cl)=C1Cl`, the call was inactive. Still for that read-out and setting: in the case of `BrCBr` it was “inactive”; in that of `O=[N+]([O-])C=Cc1ccccc1`, “inactive”.

For `CCC(C)(C)O`, the compound was called inactive. With `Cc1ncc(C[n+]2csc(CCO)c2C)c(N)n1`, the outcome was inactive.
